Bioassay records from PubChem.
A1 inh = inhibitors of the anti-apoptotic protein A1, read as caspase activation | MEF A1-2A-BIM cells, Caspase-Glo 3/7 luminescence, 3 h; percent of clofoctol response, vehicle zero | caspase activation, % (concentration not given with the values) | 330,000 compounds, 0.066% hits | AID 2462;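 active = over half of replicate activation scores above 10%, or exactly half above 10 with the replicate mean above 10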
aSyn 5UTR inh = MLPCN primary screen, SNCA 5' untranslated region; alpha-synuclein 5'UTR reporter, inhibitor activity; 300,000 compounds, 0.82% hits; inhibition, % (tested at 7.5 µM); AID 1813; in the data active = inhibition above about 60%;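 note: H4 neuroglioblastoma cells stably carrying SNCA 5'UTR luciferase fusion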
Beta cell apopt = beta cell apoptosis inhibition. INS-1E cytokine-induced death, ATP luminescence, 48 h; percent of positive-control rescue, neutral wells zero. protection from apoptosis, % (no concentration beside the values). 300,000 compounds, 0.8% hits;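 active = Every replicate reaches about 75%, or at least half do and their mean reaches it too, limit read from the data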;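 note: higher means more ATP so stronger rescue from cytokine killing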
Mdm2 MdmX PPI = human Mdm2/MdmX binding inhibition; O15151+Q00987; SaOS-2 split-luciferase Mdm2/MdmX complementation, luminescence; inhibition, % at 8 µM; 330,000 compounds, 3% hits; AID 485346;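 active = inhibition of at least 50% at 8 µM in the primary screen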
CSC inhib = blocks cancer stem cells | AID 2717 | inhibition, % at 7.5 µM | 300,000 compounds, 1.1% hits | cancer stem cell-like cells viability, luminescence; in the data active = inhibition above about 75%; tested in HMLE shEcad cells
Mdm2 MdmX conf = confirmation of human Mdm2/MdmX interaction inhibitors. Mdm2-MdmX binding, luminescent assay. inhibition, % at 8 µM. AID 489028. 10,000 compounds, 55% hits. shares compounds with Mdm2 MdmX PPI; in the data active = inhibition above about 40%
Full FLuc ctr = inhibits full-length luciferase, flagging false Mdm2/MdmX hits; shares compounds with Mdm2 MdmX PPI; SaOS-2 full-length luciferase counterscreen, luminescence; inhibition, % at 8 µM; 6,200 compounds, 77% hits; AID 504607;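 active = mean inhibition at 8 µM reaching about 37%, which flags the compound as non-specific, limit read from the data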;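 note: p53-null SaOS-2 cells with luciferase driven by a doxycycline-inducible promoter; compound on cells about two nights before reading with doxycycline added after day one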
Large screens that a line does not name were inactive (follow-up assays come after a bar, where shown); ! = not active in a repeat. An excerpt weighted towards active compounds, which were near 4.1% of everything screened.

CCN1CCN(c2ncc(C(=O)Nc3cc(Cl)ccc3OC)c3ccccc23)CC1	Mdm2 MdmX PPI 54.2 | Mdm2 MdmX conf inactive
CC[C@H](C)[C@H]1O[C@]2(CC[C@@H]1C)C[C@@H]1C[C@@H](CC=C(C)[C@@H](O[C@H]3C[C@H](OC)[C@@H](O[C@H]4C[C@H](OC)[C@@H](O)[C@H](C)O4)[C@H](C)O3)[C@@H](C)C=CC=C3CO[C@@H]4[C@H](O)C(C)=C[C@@H](C(=O)O1)[C@]34O)O2	Beta cell apopt 87, Mdm2 MdmX PPI 100, CSC inhib 103 (no result: aSyn 5UTR inh) | Mdm2 MdmX conf inactive
O=C(Oc1c(-c2ccccc2)c(=O)n2c3c(cccc13)CC2)c1cccc([N+](=O)[O-])c1	aSyn 5UTR inh 77, Mdm2 MdmX PPI 70 | Mdm2 MdmX conf 75 | Full FLuc ctr 39
Cn1cc(-c2nnnn2-c2ccc(Cl)cc2)c(=O)c2ccccc21	none
CCCN(C(=O)c1cn(C)c(=O)c2ccccc12)c1ccccc1C	none
Cc1ccc2nc(Cl)c(C3CC(c4cccs4)=NN3C(=O)CCC(=O)O)cc2c1 (centres undefined)	none
O=C(NCc1nc(-c2ccc(C(F)(F)F)cc2)no1)Nc1ccc(F)cc1F	none
O=C(Nc1nnc(Cc2ccc([N+](=O)[O-])cc2)s1)Nc1ccccc1F	none
CCOC(=O)c1c(-c2ccccc2)oc2ccc(O)c(CN(C)C)c12	Mdm2 MdmX PPI 54.6 | Mdm2 MdmX conf inactive
O=[N+]([O-])c1cccc(S(=O)(=O)NCC2CC3CCC2C3)c1 (centres undefined)	none
CCOC(=O)c1[nH]c(C)c(C(=O)Nc2ccccc2C)c1C	Mdm2 MdmX PPI 55.7 (no result: CSC inhib) | Mdm2 MdmX conf 62.1 | Full FLuc ctr 49.5
COc1cccc(Cl)c1NC(=O)N1CCN(c2cc(C)nc3ccccc23)CC1	Mdm2 MdmX PPI 55 | Mdm2 MdmX conf inactive
COc1ccc(-c2ccc(OC)c([C@H]3[C@@H]4C=CCC[C@@]4(C)C(=O)N3Cc3ccccc3)c2)cc1OC	none
CN(c1cccc(NC(=O)CN(c2ccc(C34CC5CC(CC(C5)C3)C4)cc2)S(C)(=O)=O)c1)S(C)(=O)=O	Mdm2 MdmX PPI 76 | Mdm2 MdmX conf 54 | Full FLuc ctr 78
COc1ccc(Cl)cc1NC(=O)c1nnn(CC(=O)Nc2ccc3c(c2)OCO3)c1N	Mdm2 MdmX PPI 93 (no result: Beta cell apopt) | Mdm2 MdmX conf 53 | Full FLuc ctr inactive
COc1ccc(C[C@H]2CN3C(=NC[C@@H]3Cc3ccc(O)cc3)N2C[C@H](C)NC(=O)c2ccc(C)c(Br)c2)cc1	Mdm2 MdmX PPI 86 | Mdm2 MdmX conf inactive
Cc1oc(-c2cccc(Cl)c2)nc1CN1CCC(C(=O)NCCCN2CC(C)CC(C)C2)CC1 (centres undefined)	Mdm2 MdmX PPI 99.7 | Mdm2 MdmX conf 98.4 | Full FLuc ctr 52.7
Cc1ccc(C(O)(C(=O)NNc2ccc3ccccc3n2)c2ccc(C)cc2)cc1	Mdm2 MdmX PPI 51! | Mdm2 MdmX conf inactive
O=C(CNc1cccc2ccccc12)N/N=C/C(Br)=C/c1ccccc1	Mdm2 MdmX PPI 59.1 | Mdm2 MdmX conf inactive | Full FLuc ctr 47.0
Cn1nccc1C(=O)N1CCOCC1	none
CCOC(=O)c1[nH]c(C)c(C(=O)Nc2cc(Cl)ccc2C)c1C	Mdm2 MdmX PPI 66.0 | Mdm2 MdmX conf 71.8 | Full FLuc ctr 85.0
CC1CCN(Cc2c(C(=O)N/N=C/c3cc(Br)ccc3O)nnn2-c2nonc2N)CC1	aSyn 5UTR inh 77, Beta cell apopt 90, Mdm2 MdmX PPI 85 (no result: CSC inhib) | Mdm2 MdmX conf 83 | Full FLuc ctr 56
CN1/C(=C/C(=S)NC(=O)C2CCC2)C(C)(C)c2ccccc21	none
CC(C)[C@H](CO)Nc1nc(Nc2ccc(Cl)c(C(=O)O)c2)c2ncn(C(C)C)c2n1	none
O=C1c2cccc3cccc(c23)C(=O)N1CC1CCN(CC(O)COc2ccc3ccccc3c2)CC1 (centres undefined)	Mdm2 MdmX PPI 72.5, CSC inhib 103.2 | Mdm2 MdmX conf inactive | Full FLuc ctr 51.7
CNc1ccc(C(=O)OCC(=O)Nc2ccnn2C(C)C)cc1[N+](=O)[O-]	none (no result: aSyn 5UTR inh, CSC inhib)
COc1ccc(NS(=O)(=O)c2cc(NC(=O)/C=C/c3cccs3)ccc2N2CCOCC2)cc1	Mdm2 MdmX PPI 53.1 | Mdm2 MdmX conf inactive
COc1ccc([C@H]2CC(=O)C=C(c3cc(OC)ccc3OC)C2)cc1	Mdm2 MdmX PPI 50.7 (no result: aSyn 5UTR inh) | Mdm2 MdmX conf 51.4 | Full FLuc ctr 53.8
CCc1cc2c(=O)oc(-c3ccc(Br)cc3)nc2s1	none (no result: A1 inh, Beta cell apopt, CSC inhib)
COc1cc(/C=C2\SC(=S)N(CCC(=O)Nc3ccccc3)C2=O)cc(OC)c1OC	none
CCN(C(=O)c1cc2c(=O)[nH]c3ccc(C)cc3c2s1)c1cccc(C)c1	none | Mdm2 MdmX conf 52 | Full FLuc ctr 64
COC(=O)CS(=O)(=O)c1nnc([C@H](Cc2ccccc2)NC(=O)OC(C)(C)C)o1	Mdm2 MdmX PPI 84, CSC inhib 91 | Mdm2 MdmX conf 56 | Full FLuc ctr inactive
COc1cc(/C=C2\COC/C(=C\c3ccc(O)c(OC)c3)C2=O)ccc1O	aSyn 5UTR inh 102.5, Mdm2 MdmX PPI 100.3, CSC inhib 86.7 | Mdm2 MdmX conf 100.1 | Full FLuc ctr 53.0
COc1cc(OC)c2ccc(=O)oc2c1C(CCN1CCCC(C)C1)c1ccc(N(C)C)cc1 (centres undefined)	none
C[C@H]1CC[C@H]2C(=O)N3[C@H](c4ccccc4Br)[C@@H](C)CC[C@H]3C(=O)N2[C@@H]1c1ccccc1Br	Beta cell apopt 110, Mdm2 MdmX PPI 79 | Mdm2 MdmX conf 51 | Full FLuc ctr 68
Cn1nc2c3cc(F)ccc3n(Cc3ccc(F)cc3)cc-2c1=O	none
COc1ccc(Br)cc1CN1CCC(N2CCCC2)CC1	none
CCc1noc(C)c1C(=O)N1CCSC1=Nc1cccc(Cl)c1C	none
CCOC(=S)SCC(=O)Nc1nccs1	none
Cc1nn(-c2ccccc2Cl)c2sc(C(=O)Nc3nnc(C4CC4)s3)cc12	Mdm2 MdmX PPI 74 | Mdm2 MdmX conf inactive
CN(C)S(=O)(=O)c1ccc(C(=O)NN2C(=O)NC3(CCCCC3)C2=O)cc1	none (no result: A1 inh, aSyn 5UTR inh, Beta cell apopt, CSC inhib)
C1CCCCCC(NCCN2CCNCC2)CCCCC1	Mdm2 MdmX PPI 97 | Mdm2 MdmX conf 93 | Full FLuc ctr inactive
COc1ccc(C2NCCc3cc(OC)c(OC)cc32)cc1OC (centres undefined)	none
CCOC(=O)N1CCN(c2ccnc3cc(Cl)ccc23)CC1	none
Cc1ccc2cc3cc(C(=O)NCc4ccc5c(c4)OCO5)oc3nc2c1	Mdm2 MdmX PPI 68 (no result: A1 inh, Beta cell apopt, CSC inhib) | Mdm2 MdmX conf inactive
